Only some compounds are listed: those with a hit (about 19% of all), similar ones and a draw of the others.
ASM inhibitor: Inhibitors of Secretory Acid Sphingomyelinase (S-ASM): qHTS. Potency, µM (top dose mostly 57.5 µM), most hits filed as inhibitors. AID 504937, 2011. actives 0.006% (n = 340,000). placental ASM, HMU-PC fluorogenic substrate, 60 min
Target sequence (P17405 47-631 limits assumed): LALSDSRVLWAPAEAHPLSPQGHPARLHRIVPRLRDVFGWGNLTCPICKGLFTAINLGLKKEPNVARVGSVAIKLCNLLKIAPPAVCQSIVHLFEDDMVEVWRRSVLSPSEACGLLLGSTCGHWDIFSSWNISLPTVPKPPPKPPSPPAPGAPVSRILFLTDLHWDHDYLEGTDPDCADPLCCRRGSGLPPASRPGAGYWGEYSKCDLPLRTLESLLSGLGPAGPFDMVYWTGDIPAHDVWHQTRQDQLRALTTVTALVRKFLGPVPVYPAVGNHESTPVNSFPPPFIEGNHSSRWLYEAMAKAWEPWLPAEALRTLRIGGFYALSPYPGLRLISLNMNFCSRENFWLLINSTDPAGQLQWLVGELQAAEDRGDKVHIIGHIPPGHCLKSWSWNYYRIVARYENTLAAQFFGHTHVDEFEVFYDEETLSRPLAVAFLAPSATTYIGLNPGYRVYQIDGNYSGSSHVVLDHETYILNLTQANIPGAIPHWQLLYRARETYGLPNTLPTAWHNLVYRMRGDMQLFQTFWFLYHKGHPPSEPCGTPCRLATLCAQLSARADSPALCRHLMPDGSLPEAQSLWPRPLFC
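Fluorescence read-out (Ex 386 nm, Em 447 nm) after stopping the reaction at pH 10. Enzyme: ASM from human placenta; substrate HMU-PC0, 9 uM final; 60 min, 37 °C. Compound preincubation 10 min, ambient temperature.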
HepG2 viability: qHTS for Inhibitors of TGF-b: Cytotox Counterscreen; HepG2 CAGA-GFP viability, ATP luminescence, 18 h; Potency, µM (titrated, usually from 46.1 µM), usual class: cytotoxic; actives 0.76% (n = 410,000); AID 588856, 2011
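HepG2 CAGA-GFP cells (1000/well, DMEM with 1% FBS) received compound, then TGF-beta at 500 pg/mL final, and were incubated 18 hours at 37 degrees C. Viability was read by CellTiter-Glo luminescence. Media-only wells were set as complete cell-killing and DMSO as no toxicity.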
TDP1 cell CPT: qHTS for Inhibitors of human tyrosyl-DNA phosphodiesterase 1 (TDP1): qHTS in cells in presence of CPT; chicken DT40 Tdp1-/-;hTDP1 cells + 20 nM CPT, ATP luminescence, 48 h; Potency, µM (doses to about 46.2 µM), usual class: inhibitors; AID 686979, 2013; actives 12% (n = 420,000); also: nearly all actives have a fitted effect of over 55% in size
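Chicken DT40 Tdp1-/- cells complemented with human TDP1, 400 cells/well, exposed to compounds plus 20 nM camptothecin for at least 48 h at 37 C; viability read as ATP content by CellTiter-Glo luminescence.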
TGFb SMAD3 inh: qHTS for Inhibitors of TGF-b; HepG2 CAGA-GFP TGF-b/SMAD3 reporter, GFP fluorescence, 18 h; TGF-beta stimulated, 500 pg/mL final; Potency, µM (titrated, usually from 46.1 µM), usual class: inhibitors; actives 1.2% (n = 410,000); AID 588855, 2011; also: nearly all actives have a fitted effect of over 65% in size
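HEPG2 CAGA-GFP reporter cells (1000/well, DMEM with 1% FBS) received compounds, then recombinant TGF-beta at 500 pg/mL final for 18 hours at 37 degrees C. Per-cell GFP summed per well was normalised to unstimulated and stimulated DMSO controls before curve fitting.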
IL1B secr inh: qHTS for Inhibitors of Inflammasome Signaling: IL-1-beta AlphaLISA Primary Screen | THP-1 LPS/ATP IL-1B secretion, AlphaLISA, 16 h; active compounds read low | activity change, % at 57.5 µM | actives 4.7% (n = 360,000); in the data active = activity change below about -50%; inconclusive = mostly about -30% to -49%
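THP-1 cells pretreated 1 hr with compounds (up to 57.5 uM final), then stimulated with LPS (250 ng/mL final) plus ATP (1.25 mM final); secreted IL-1B measured by AlphaLISA after 16 hr, decreased signal indicating inhibition.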
TDP1 cell noCPT: qHTS for Inhibitors of human tyrosyl-DNA phosphodiesterase 1 (TDP1): qHTS in cells in absence of CPT; actives 15% (n = 420,000); DT40 Tdp1-/- hTDP1 cells, no CPT, ATP luminescence, 48 h; Potency, µM (series often up to 46.2 µM), hits mostly inhibitors; also: nearly all actives have a fitted effect of over 55% in size
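No-CPT arm: Tdp1-/-;hTDP1 DT40 cells (400/well) plus compounds, incubated ≥48 hr at 37 °C. Readout CellTiter-Glo luminescence.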
Numbers stand for hits; - = inactive; ? = inconclusive; . = no result shown; [ ] = dose if it differs, or a comment. Unless noted, calls follow the shape of the dose curve; as a rule, active = well fitted curve in the direction sought with a large enough effect; inconclusive = small, poorly fitted or top-dose-only effect, or another doubt; inactive = no such curve, though single readings can be large; an effect the other way counts as inactive or inconclusive.

SMILES	ASM inhibitor	HepG2 viability	TDP1 cell CPT	TGFb SMAD3 inh	IL1B secr inh	TDP1 cell noCPT
CCn1ncc([N+](=O)[O-])c1C(=O)Nc1ccc(C)c(C)c1	-	-	-	-	-	-
CC[N+](CC)(CC)c1ccc(/C=C/c2ccc3ccccc3n2)cc1	.	10µM	0.089µM	6.3µM	.	0.071µM
COc1cccc(-c2nn(-c3ccccc3)cc2CN(C)Cc2ccon2)c1	-	-	-	-	-	11.2µM
CCCc1ccccc1OCCNS(=O)(=O)c1cc2c(cc1C)OCC(=O)N2	-	-	15µM	?	-99	12µM
COc1cccc(NC(=O)CSC2=Nc3ccccc3C3=NC(CC(=O)NCCc4ccccc4)C(=O)N23)c1 (configuration not stated)	.	-	-	?	.	-
COc1cc(NC(=O)COc2ccc(Cl)cc2)ccc1-c1cc2ccccc2oc1=O	-	-	4.1µM	?	-	4.6µM
O=C(c1cccs1)N1CCCc2cc(NS(=O)(=O)c3ccc(Cl)cc3)ccc21	.	-	?	?	.	?
COc1ncc2nc(-c3cc(F)cc(F)c3)c(=O)n(C3CC3)c2n1	.	.	-	.	.	-
CC(C)[C@H](NC(=O)OC(C)(C)C)c1cc(C(=O)NCCO)c(N)s1	.	.	-	.	-	-
CCc1nc2ccccc2c(C(=O)NCc2ccccc2)c1C	-	-	-	-	-	-
COc1ccc(NC(=O)CCSc2ccc(C)cc2)cc1	-	-	?	-	-	?
CC(C)N(Cc1nc(-c2ccccc2)no1)C(=O)COc1ccccc1	-	-	?	-	-	?
COc1ccccc1NC(=O)N1CCN(c2cc(-c3ccccc3)nc3ncnn23)CC1	-	-	4.6µM	-	?	4.1µM
CCOC(=O)C1=C(N)Oc2ccc3ccccc3c2C1c1ccc(O)cc1 (configuration not stated)	-	-	?	?	-	?
CNC(=O)C1CCC(Cn2c(=O)c3sccc3n(CC(=O)Nc3ccccc3)c2=O)CC1 (configuration not stated)	.	-	-	-	.	-
CC(C)N(C(=O)[C@H]1C[C@H](CC(=O)NCc2ccco2)C(=O)N2CCc3c([nH]c4cc(-c5ccco5)ccc34)[C@]12C)C(C)C	?	-	?	?	?	?
Cc1c(N2C(=O)/C(=C/c3cccc4ccccc34)SC2=S)c(=O)n(-c2ccccc2)n1C	-	-	?	-	-80	-
O=C(NCc1ccccc1C(F)(F)F)C1CC(O)CN1C(=O)Nc1ccccc1 (configuration not stated)	-	-	-	-	-	-
CCOC(=O)c1cnc2c(C)c(Cl)ccc2c1N1CCN(CC)CC1	-	-	?	-	-81.7	?
O=c1[nH][nH]cc1C=Nc1cc(Cl)ccc1O	-	-	21µM	-	-	?
COc1cccc(-n2nnnc2SCC(=O)Nc2ccc(C(C)=O)cc2)c1	-	-	25.9µM	-	-	23.1µM
CCOc1ccc2c(c1)c1nnc(SCC(=O)N3CCCCC3C)nc1n2C (configuration not stated)	-	-	23µM	-	-	23µM
Cc1csc(NC(C)c2nc3cc(Cl)c(N4CCCCC4)cc3n2CCOCCO)n1 (configuration not stated)	-	-	?	-	-	?
CCc1ccccc1NC(=O)CSc1nc2c(oc3ccccc32)c(=O)n1-c1ccccc1F	.	-	?	-	.	18.4µM
O=C(NC1CCCCC1)n1c(=O)oc2ccc(Cl)cc21	-	-	12µM	-	-	13µM
SMILES	ASM inhibitor	HepG2 viability	TDP1 cell CPT	TGFb SMAD3 inh	IL1B secr inh	TDP1 cell noCPT
COc1cccc(OC)c1NC(=O)c1ccc(-c2cc(Cl)ccc2Cl)o1	.	-	?	?	-58	?
CC(=O)Nc1ccc(S(=O)(=O)NCCC(=O)OCc2csc(CC(=O)Nc3ccccc3C)n2)cc1	-	-	-	-	-	?
CC1Cc2ccccc2N1C(=O)CNc1cccc(S(=O)(=O)N2CCCC2)c1 (configuration not stated)	-	-	15µM	-	-	21µM
CC(=O)Nc1ccc(SC[C@H](C)CN2CC[C@H](C(C)(C)C)CCC2=O)cc1	-	-	?	?	?	?
COc1cc(-c2nnc(SCCOc3ccc(Cl)cc3C)o2)cc(OC)c1OC	.	11µM	-	-	.	-
CCOc1ccccc1CNC(=O)Cn1ccc2cc(S(=O)(=O)N3CCC(C)CC3)ccc21	-	-	?	-	-	21µM
Cc1ccc(C)c(N2CCN(C(=O)c3ccc4c(=O)n5c(nc4c3)CCCCC5)CC2)c1	-	-	16µM	?	?	16µM
COc1cccc(-c2nc(CS(=O)(=O)CC(=O)Nc3cc(OC)ccc3OC)c(C)o2)c1	-	-	?	-	-	5.8µM
CCCc1cc(=O)[nH]c(SCC)n1	-	-	-	-	-	-
CN1C(=O)/C(=N\OC(=O)c2ccccc2Cl)c2ccccc21	-	-	23µM	?	-	23µM
CCOC(=O)[C@H]1[C@H]2COc3ccc(Cl)cc3[C@@H]2N2C(=O)c3cc(OC)ccc3NC(=O)[C@@]12C	-	-	?	-	-	23.1µM
CC(=O)Nc1ccc(S(=O)(=O)N2CCN=C2SCc2ccc(F)cc2)cc1	-	-	18.4µM	-	-	25.9µM
CCc1cccc(NC(=O)CCNS(=O)(=O)c2ccc3c(c2)CCN3C(C)=O)c1	.	-	?	-	.	-
CCOCCCNS(=O)(=O)c1ccc(NC(=O)N2c3ccccc3Sc3ccccc32)cc1	-	-	23µM	?	?	?
O=C(COC(=O)CN1C(=O)NC2(CCCCC2)C1=O)Nc1cc(F)ccc1F	-	-	?	-	-	-
COc1ccc(-c2nc(CSCC(=O)NCc3ccccc3Cl)c(C)o2)cc1OC	.	-	?	?	.	?
O=C(NC(=S)Nc1ccc(F)c(Cl)c1)C1CC1	-	-	-	?	-	-
Cc1ccc(NC(=O)c2cc([N+](=O)[O-])ccc2N2CCOCC2)cc1S(=O)(=O)N1CCOCC1	-	-	-	?	-	-
CC(C)c1ccc(NC(=O)C(=O)C2C(=O)Nc3ccccc32)cc1 (configuration not stated)	-	-	21µM	-	-	15µM
C=CCn1c(CNc2ccccc2)nnc1SCC(=O)N/N=C/c1ccc(O)cc1O	-	-	18.4µM	-	-	?
